CtBP-E1A inh = inhibitors of CtBP/E1A interaction; AlphaScreen GST-E1A/His-CtBP binding, 1536-well; active compounds read low; activity change, % (concentration not given with the values); 0.49% of 340,000 active; AID 651724; in the data active = activity change below about -65%; inconclusive = mostly about -30% to -63%; also: % is scaled to controls: 0 for no effect and ±100 for the full control effect
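Steps: dispense buffer (Tris pH 8.0, NaCl 300 mM, TCEP 1 mM, BSA, Tween 20); add 5X protein mix (GST-E1A, His-CtBP, 125 nM each); pin 23 nL compound; 2 h at 37 °C, dark; add 5X beads (50 ug/mL); 1 h; read.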
HP1b chromo inh = blocks HP1-beta chromodomain binding to methylated histone tails. AlphaScreen HP1-beta / biotin-H3K9me3 peptide binding. 0.56% of 390,000 active. Potency, µM (titrated, usually from 114 µM), inactives show top-dose activity change, negative = inhibition, most hits filed as inhibitors. P83916; also: potency is read from the fitted curve at half-maximal effect; nearly all actives have a fitted effect of over 70% in size
Target sequence (P83916 whole entry, looked up): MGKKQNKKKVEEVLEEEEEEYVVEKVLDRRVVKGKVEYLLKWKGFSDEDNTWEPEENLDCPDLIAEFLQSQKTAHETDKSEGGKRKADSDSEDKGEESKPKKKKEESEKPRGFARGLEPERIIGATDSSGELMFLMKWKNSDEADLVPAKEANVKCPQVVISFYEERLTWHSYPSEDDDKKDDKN
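HP1-beta protein (50 nM final) preincubated 30 min at room temperature with biotinylated H3(1-18)K9me3 peptide (50 nM) in PBS pH 7.4, 0.01% Tween-20, then compound added for 30 min. AlphaScreen streptavidin donor/nickel chelate acceptor beads (10 ug/mL final), 30 min dark, luminescence read.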
Six1-Eya2 inh = blocks human Six1 binding to Eya2 | Q15475+O00167 | AlphaScreen GST-Six1/His-Eya2 binding, biochemical; active compounds read low | 0.56% of 360,000 active | activity change, % (test concentration not listed); in the data active = activity change below about -65%; inconclusive = mostly about -30% to -63%; also: % is scaled to controls: 0 for no effect and ±100 for the full control effect
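AlphaScreen luminescence read after one hour at 37 °C in darkness. Pin-transferred compounds met GST-Six1 and His-Eya2 protein (5X stock 250 nM/500 nM) plus glutathione donor and Ni-chelate acceptor beads (5X, 50 ug/mL).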
TDP1 inh = TDP1 (human) enzyme inhibition. recombinant TDP1, AlphaScreen DNA substrate cleavage. Potency, µM (series often up to 130 µM), for inactives: top-dose activity change, negative = inhibition, usual class: inhibitors. 0.28% of 350,000 active. AID 485290; also: potency is read from the fitted curve at half-maximal effect; % is scaled to controls: 0 for no effect and ±100 for the full control effect; nearly all actives have a fitted effect of over 40% in size
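Recombinant human Tdp1 (E. coli-expressed, 1 nM final) preincubated with compounds 15 min at room temperature, then 5'-biotin/3'-phosphotyrosine-FITC DNA substrate (15 nM final) added for 5 min. AlphaScreen beads (10 ug/ml final) added 10 min; cleavage lowers signal.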
BAZ2B inh = blocks human BAZ2B | AlphaScreen BAZ2B-H3K14Ac peptide displacement | Potency, µM (highest dose often 114 µM), inactives show at the top dose activity change, negative = inhibition, usual class: inhibitors | 4.4% of 360,000 active | AID 504333; also: potency is read from the fitted curve at half-maximal effect; % is scaled to controls: 0 for no effect and ±100 for the full control effect; nearly all actives have a fitted effect of over 60% in size
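AlphaScreen displacement: compounds (up to 110uM) incubated 30 min at room temperature with a preformed 50 nM BAZ2B/50 nM biotinylated H3K14Ac peptide complex in PBS pH 7.4 with Tween-20. Donor and acceptor beads at 10 ug/mL final added, 20 min light-protected before reading.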
JMJD2A Tudor = blocks the human JMJD2A Tudor domain; O75164; 4.4% of 390,000 active; AID 504339; Potency, µM (top dose mostly 114 µM), for the others: at the top dose activity change, negative = inhibition, most hits filed as inhibitors; AlphaScreen JMJD2A-Tudor / H3K4me3 peptide binding; also: potency is read from the fitted curve at half-maximal effect; % is scaled to controls: 0 for no effect and ±100 for the full control effect; nearly all actives have a fitted effect of over 50% in size
The depositor's hits bear a star; ? = inconclusive; nt = no result given; [ ] = dose if it differs, or a comment. Rows were chosen to be rich in hits. Some 5.3% of all compounds tested hit in one or more screens of this group. Unless noted, calls follow the shape of the dose curve; as a rule, active = well fitted inhibition curve with a large enough effect; inconclusive = small, poorly fitted or top-dose-only effect; inactive = no such curve, though single readings can be large or run the other way.

SMILES	CtBP-E1A inh	HP1b chromo inh	Six1-Eya2 inh	TDP1 inh	BAZ2B inh	JMJD2A Tudor
C#CCOCCOCCOCCNc1nc(N2CCN(C(=O)[C@H](C(C)C)n3cc(CCO)nn3)CC2)nc(N2CCN(C(=O)[C@H]([C@@H](C)CC)n3cc(CCC(=O)O)nn3)CC2)n1	4.8	12.6%	6.3	nt	nt	-23.2%
CSc1nc(=NC(C)=O)ss1	9.9	?	-12.4	4.5%	?	31.6µM*
COc1c(Br)cc(Br)cc1/C=N/NC(=O)c1cccnc1	-1.9	49.6%	-7.9	nt	-4.4%	-6.6%
Cn1cccc1/C=C1\SC(=S)N(NC(=O)c2ccc(F)cc2)C1=O	?	-38.4%	?	12.3%	35.5µM*	?
CC(C)C(C)(C#N)NC(=O)CSc1nnc(-c2ccncc2)n1Cc1ccccc1 (stereo unspecified)	-3.9	?	-19.5	-1.9%	5.7%	70.8µM*
COc1ccccc1-c1cc(C(=O)Nc2c(C)nn(Cc3ccc(Cl)cc3)c2C)no1	nt	17.1%	nt	4.5%	-8.6%	-13.3%
O=C(/C=C/c1ccc(O)c(O)c1)OC1C(O)CC(OC(=O)/C=C/c2ccc(O)c(O)c2)(C(=O)O)CC1O (stereo unspecified)	5.7	29.5%	-16.5	-8.9%	-10.0%	22.4µM*
S=C(NN=C1CCCCCC1)Nc1ccc(Cl)cc1	6.2	-18.0%	0.2	4.7%	-2.1%	100µM*
CCn1c(CSc2nc3ccccc3s2)nnc1SCC(=O)c1ccc2c(c1)OCCO2	-14.0	28.7%	-3.0	5.1%	3.1%	79.4µM*
CCOC(=O)CCCNC(=O)CCCNC(=O)C(c1ccccc1)c1ccccc1	7.2	21.9%	3.7	5.8%	?	-5.0%
CCc1ccc(CNC(=O)CCc2c(C)nn(-c3ccc(N4CCCC4)nn3)c2C)cc1	nt	33.1%	nt	3.2%	?	-13.0%
C/C=C/C(=O)Nc1cccc(C2=NOC3(C2)C[C@@H](C(N)=O)N(C(=O)c2cc([N+](=O)[O-])cc([N+](=O)[O-])c2C)C3)c1 (stereo partly specified)	-0.5	4.9%	4.5	2.4%	-18.1%	-26.8%
O=C(/C=C/c1cccs1)NC(=S)NNC(=O)c1ccccc1O	-94.1*	5.9%	-75.7*	5.0%	?	79.4µM*
O=C1c2ccccc2[C@@H]2CC(O)C(O)CCN12 (stereo partly specified)	2.3	38.3%	2.0	nt	nt	-1.4%
CC(=O)N1CCN(c2ccc(NCc3cccs3)cc2)CC1	-4.5	-32.5%	-12.7	5.5%	?	-19.8%[11.4 µM]
Fc1ccc(N2N=C(c3cccs3)CC2c2ccccc2)cc1 (stereo unspecified)	84.9	177.7%	58.3	12.6µM*	198.7%	123.0%
O=[N+]([O-])c1ccccc1/C=C/C=N/n1c(-c2ccco2)n[nH]c1=S	-5.1	-14.9%	-3.8	0.0%	?	22.4µM*
CN(C)c1ccc(C(=O)OCC(=O)Nc2ccc(S(N)(=O)=O)cc2)cc1	15.1	?	5.0	nt	nt	56.2µM*
O=C(CSc1nccn1-c1ccc(Cl)cc1)N1CCCc2ccccc21	-15.9	?	-25.9	1.1%	35.5µM*	?
COc1ccc(C(=O)NC(=O)COC(=O)c2ccc3ncsc3c2)cc1	nt	nt	nt	-9.1%	56.2µM*	nt
O=C(O)c1ccc(N/N=C/c2ccc(OC(=O)c3ccccc3Cl)cc2)cc1	-18.3	?	-17.2	6.7%	89.1µM*	?
CN1C(=O)c2oc3ccccc3c(=O)c2C1c1ccccn1 (stereo unspecified)	-1.5	38.0%	-11.2	5.6%	?	31.6µM*
CCCC(=O)NC(c1cccc([N+](=O)[O-])c1)c1ccc2cccnc2c1O (stereo unspecified)	?	nt	-91.3*	nt	nt	nt
CC(Oc1ccccc1)C(=O)Nc1c(C(=O)Nc2cccc(F)c2)oc2ccccc12 (stereo unspecified)	nt	41.9%	nt	6.4%	-3.7%	-8.3%
CCOCCCn1c(=S)[nH]c2cc(C(=O)N3CCC(C(N)=O)CC3)ccc2c1=O	0.4	19.2%	-0.4	0.9%	?	8.91µM*
Oc1cc(CNCc2ccccc2)c(O)cc1CNCc1ccccc1	-11.5	31.6µM*	-10.3	nt	nt	7.94µM*
Cc1ccc(NS(=O)(=O)c2cc3c(cc2Cl)CCC(=O)N3)cc1Cl	nt	nt	nt	0.9%	nt	5.0%

Screens from PubChem BioAssay.
